Unmarked numbers belong to inactive results.
Key:
Conditions in all cases: 60 µM; 5 days; temperature: 20 °C
Meloidogyne hapla J2 = assay: proportion of mobile M. hapla J2 relative to DMSO control (fraction of DMSO control); higher = more viable, less nematicidal, active = 0.7 or less
Outline: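 Two biological replicates were run and averaged, each on 96-well plates in which about 25 M. hapla J2 sat in distilled water per well. Compound was pinned in to give 60 µM final and 0.6% v/v DMSO, and the sealed plates were shaken at 200 rpm and 20 °C for 5 days before 2 µL 1 M NaOH was added. Mobility was scored microscopically and divided by the mean from the plate's DMSO-only wells, of which there were eight.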

[1] = tested on: Caenorhabditis elegans dauer (daf-2(e1370)); assay: proportion of mobile C. elegans dauer larvae relative to DMSO control (fraction of DMSO control); higher = more viable, less nematicidal, active = 0.63 or less; extreme values may be limits of the assay
Outline: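 Synchronized C. elegans larvae were kept for 48 h at 25 °C on MYOB plates seeded with E. coli OP50 to induce dauer formation, and roughly 20 dauers were transferred into each well of a 96-well plate containing liquid NGM. Compound was pinned in to a final concentration of 60 µM with 0.6% v/v DMSO, and the sealed plates were shaken at 200 rpm for 5 days at 20 °C. The fraction of mobile worms was scored under a dissection microscope against DMSO-only wells and averaged across two biological replicates.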

Ditylenchus dipsaci = assay: proportion of mobile D. dipsaci (mixed stage) relative to DMSO control (fraction of DMSO control); higher = more viable, less nematicidal, active = 0.86 or less; extreme values may be limits of the assay
Outline: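 The worms, D. dipsaci raised on pea plants in Gamborg B-5 agar, were recovered through a filter funnel into water. Each well of a 96-well plate then held about 20 of them in distilled water plus pinned compound at 60 µM final (0.6% v/v DMSO), and the sealed plates were shaken at 200 rpm at 20 °C for 5 days. Following addition of 2 µL 1 M NaOH, mobile worms were counted by microscopy, and mobility was expressed against DMSO controls as the average of two biological replicates.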

| SMILES | proportion of mobile M. hapla J2 (Meloidogyne hapla J2) | proportion of mobile C. elegans dauer larvae [1] | proportion of mobile D. dipsaci (Ditylenchus dipsaci) |
| --- | --- | --- | --- |
| c1ccc(-c2noc(COc3cccc4ccccc34)n2)nc1 | 0.936 | 1 | 1 |
| Cc1ccc(CSc2nnc(-c3cccc(Br)c3)o2)c(C)c1 | 1.02 | 1 | 1 |
| COc1cccc(-c2nc(-c3ccc(C)cc3)no2)c1 | 0.953 | 0 (active) | 1 |
| CC(C)(C)c1ccc(-c2nnc(SCc3cccc(C#N)c3)o2)cc1 | 1.05 | 1 | 1 |
| Cc1ccc(-c2nnc(SCC(=O)Nc3ccc(F)cc3)o2)cc1 | 1.04 | 1 | 1 |
| CCNC(=O)c1ccccc1-c1nc(-c2ccccc2)no1 | 0.908 | 1 | 1 |
| COc1ccc(Br)cc1-c1noc(-c2ccncc2)n1 | 0.759 | 1 | 1 |
| COC(=O)c1ccc(CSc2nnc(-c3ccc(OC)cc3)o2)cc1 | 1.02 | 1 | 1 |
| COc1ccc(NC(=O)CSc2nnc(-c3ccccc3)o2)cc1 | 0.907 | 1 | 1 |
| Clc1ccc(-c2nc(-c3ccncc3)no2)cc1Cl | 0.987 | 1 | 1 |
| Cc1cccc(-c2nnc(SCC(=O)NC(C)c3ccccc3)o2)c1 (configuration not stated) | 0.89 | 1 | 1 |
| O=C(NCCc1ccccc1)c1ccccc1-c1nc(-c2ccccc2Cl)no1 | 0.669 (active) | 1 | 1 |
| COc1ccc(-c2noc(-c3ccccc3C(=O)Nc3ccc(NC(C)=O)cc3)n2)cc1 | 0.923 | 1 | 1 |
| CCOc1nc(-c2ccccc2)ccc1-c1noc(-c2ccccc2F)n1 | 0.926 | 1 | 1 |
| O=C(Nc1ccc(-c2noc(-c3ccccn3)n2)cc1)c1cccc(Cl)c1 | 0.87 | 1 | 1 |
| COc1ccccc1-c1nnc(SCc2ccccc2C)o1 | 0.929 | 1 | 1 |
| Fc1ccc(OCc2nc(-c3ccc(Br)cc3)no2)cc1 | 0.95 | 1 | 1 |

| SMILES | proportion of mobile M. hapla J2 (Meloidogyne hapla J2) | proportion of mobile C. elegans dauer larvae [1] | proportion of mobile D. dipsaci (Ditylenchus dipsaci) |
| --- | --- | --- | --- |
| O=C(CSc1nnc(-c2cccc(Cl)c2)o1)NC1CCCCC1 | 0.874 | 1 | 1 |
| CCN(Cc1ccccc1)C(=O)c1ccccc1-c1nc(-c2cccc(C)c2)no1 | 0.579 (active) | 1 | 1 |
| Clc1cccc(OCc2nc(-c3cccs3)no2)c1 | 0.942 | 0.5 (active) | 1 |
| Fc1ccccc1-c1nc(-c2ccc(Cl)cc2)no1 | 0.956 | 1 | 1 |
| Cc1ccc(-c2noc(-c3ccccc3C(=O)N3CCC(C)CC3)n2)cc1 | 0.999 | 1 | 1 |
| Clc1ccc(OCc2nc(-c3cccnc3)no2)c(Cl)c1 | 0.998 | 1 | 1 |
| Cc1cc(Cl)ccc1OCc1nc(-c2ccc(F)cc2)no1 | 0.859 | 1 | 1 |
| c1cncc(-c2noc(-c3cccc4ccccc34)n2)c1 | 1.04 | 1 | 1 |
| Brc1ccc(-c2nc(-c3ccc4c(c3)OCO4)no2)cc1 | 1.03 | 1 | 1 |
| COc1nc(-c2ccc(C)cc2)ccc1-c1noc(C)n1 | 0.9 | 1 | 1 |
| c1ccc(-c2noc(COc3ccc4c(c3)CCCC4)n2)cc1 | 0.923 | 1 | 1 |
| CCCC(=O)Nc1ccccc1-c1nc(-c2ccncc2)no1 | 0.99 | 1 | 1 |
| CC(Sc1nnc(-c2cccnc2)o1)C(=O)c1ccccc1 (configuration not stated) | 1.03 | 1 | 1 |
| CCCCc1ccc(-c2nc(-c3cccnc3)no2)cc1 | 0.977 | 1 | 1 |
| CCC(=O)Nc1ccccc1-c1nc(-c2cccnc2)no1 | 1.02 | 1 | 1 |
| COc1ccc(Cl)cc1NC(=O)CSc1nnc(-c2ccncc2)o1 | 0.98 | 1 | 1 |
| COc1ccc(-c2noc(-c3ccccc3Cl)n2)cc1 | 0.885 | 1 | 1 |

— the supplement of paper PMC11219838
